JMJD2A Tudor = blocks the human JMJD2A Tudor domain; AlphaScreen JMJD2A-Tudor / H3K4me3 peptide binding; Potency, µM (top dose mostly 114 µM), without a hit: at the top dose activity change, negative = inhibition, hits mostly inhibitors; actives 4.4% (n = 390,000); AID 504339; further: potency means the concentration at half of the fitted maximal effect; on the % scale 0 is the no-effect control and ±100 the full control effect; nearly all actives have a fitted effect of over 50% in size
G9a inh = inhibitors of human histone lysine methyltransferase G9a | G9a H3K9 monomethylation, AlphaScreen, 2 h | Potency, µM (top dose mostly 102 µM), without a hit: top-dose activity, negative = inhibition, usual class: inhibitors | Q96KQ7 | actives 8.8% (n = 350,000); further: potency means the concentration at half of the fitted maximal effect; on the % scale 0 is the no-effect control and ±100 the full control effect; nearly all actives have a fitted effect of over 75% in size
Target sequence (Q96KQ7 913-1193 limits assumed): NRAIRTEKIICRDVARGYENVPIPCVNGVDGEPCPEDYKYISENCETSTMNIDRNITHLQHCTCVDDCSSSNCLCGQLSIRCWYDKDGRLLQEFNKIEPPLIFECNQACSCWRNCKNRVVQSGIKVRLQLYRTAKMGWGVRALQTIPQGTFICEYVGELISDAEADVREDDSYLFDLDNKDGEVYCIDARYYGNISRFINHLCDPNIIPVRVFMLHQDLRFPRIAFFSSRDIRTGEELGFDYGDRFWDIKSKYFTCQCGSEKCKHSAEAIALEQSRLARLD
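Readings reflect AlphaScreen signal from monomethyl-H3K9 antibody detection. HMT at 20 nM; substrate b-H3K9 500 nM; cofactor SAM 20 uM; 2 h RT reaction; compounds tested as titrations in qHTS with 15 min preincubation.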
PI5P4Ka inh = PI5P4K alpha (human) kinase inhibition; max response, %; actives 1.2% (n = 330,000); PI5P4Kalpha enzyme, ADP-Glo luminescence, 60 min; stronger effect = lower value; AID 652105; active means max response of -50% or lower; inconclusive means between -30% and -50%; inactive means -30% or higher; further: value at the top dose of about 77 µM; on the % scale 0 is the no-effect control and ±100 the full control effect
Target sequence (P48426 whole entry, looked up): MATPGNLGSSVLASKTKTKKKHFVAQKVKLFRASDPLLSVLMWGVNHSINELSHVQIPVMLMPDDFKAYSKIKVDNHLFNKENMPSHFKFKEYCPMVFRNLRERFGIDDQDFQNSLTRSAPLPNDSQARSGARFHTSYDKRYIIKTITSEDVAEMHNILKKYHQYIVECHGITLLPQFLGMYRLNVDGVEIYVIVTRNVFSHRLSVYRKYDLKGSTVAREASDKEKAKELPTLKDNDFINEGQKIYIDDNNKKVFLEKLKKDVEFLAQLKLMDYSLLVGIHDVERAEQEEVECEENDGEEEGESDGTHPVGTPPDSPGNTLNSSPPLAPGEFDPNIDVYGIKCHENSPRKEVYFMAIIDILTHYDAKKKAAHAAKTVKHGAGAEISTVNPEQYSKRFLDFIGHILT
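Quantitative HTS of the MLSMR library against PI5P4Kalpha with substrate. ATP added last at 5 microM final; room temperature, 60 minutes. Remaining ATP depleted, ADP converted and read as luminescence.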
PLK1 PBD block = blocks phosphopeptide binding to human PLK1 polo-box domain | P53350 | Plk1 PBD binding of FITC phosphopeptide, fluorescence polarization | Potency, µM, inactives show max response, negative = inhibition, actives largely listed as inhibitors | actives 2.8% (n = 360,000) | AID 720504; further: potency means the concentration at half of the fitted maximal effect; series mostly up to about 57 µM; on the % scale 0 is the no-effect control and ±100 the full control effect; nearly all actives have a fitted effect of over 65% in size
HP1b binding inh = inhibitors of HP1-beta chromodomain binding to methylated histone tails | AlphaScreen HP1-beta / biotin-H3K9me3 peptide binding | Potency, µM (titrated, usually from 114 µM), inactives show top-dose activity change, negative = inhibition, actives largely listed as inhibitors | actives 0.56% (n = 390,000) | P83916; further: potency means the concentration at half of the fitted maximal effect; nearly all actives have a fitted effect of over 70% in size
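AlphaScreen: HP1-beta (50 nM) preformed 30 min with biotin-H3(1-18)K9me3 peptide (50 nM) in PBS pH 7.4, 0.01% Tween-20. Compound added for 30 min at RT, then streptavidin donor/nickel chelate acceptor beads (10 ug/mL) for 30 min.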
BAZ2B inh = BAZ2B (human) inhibition; Potency, µM (series often up to 114 µM), for the others: at the top dose activity change, negative = inhibition, usual class: inhibitors; Q9UIF8; AlphaScreen BAZ2B-H3K14Ac peptide displacement; actives 4.4% (n = 360,000); further: potency means the concentration at half of the fitted maximal effect; on the % scale 0 is the no-effect control and ±100 the full control effect; nearly all actives have a fitted effect of over 60% in size
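In this displacement format the biotinylated H3(5-23) peptide acetylated at Lys14 serves as ligand at 50 nM, with BAZ2B at 50 nM in PBS pH 7.4 containing 0.01% Tween-20. Donor and acceptor beads are 10 ug/mL final.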
* hit, by the source's call; ! = not confirmed by another sample; [ ] = another dose, or the depositor's remark. Sampled rows, rich in hits. Any-hit rate of the full collection: about 12%. Unless noted, the call rests on the fitted dose curve; in most records, active means well fitted curve in the direction sought with a large enough effect; inconclusive means small, poorly fitted or top-dose-only effect, or another doubt; inactive means no such curve, though single readings can be large; an effect the other way counts as inactive or inconclusive.

For CC(C)c1nnc(N2C(=O)c3oc4ccccc4c(=O)c3C2c2ccccc2F)s1 (centres undefined) the results were JMJD2A Tudor 1%, G9a inh -5%[59 µM], HP1b binding inh 34% and BAZ2B inh -1%[57.1 µM].
For O=C(Nc1ccccc1Cl)c1ccccc1Oc1ccc(C(F)(F)F)cc1[N+](=O)[O-] the results were JMJD2A Tudor 50µM*, G9a inh 25%[0.501 µM], PI5P4Ka inh 4, PLK1 PBD block -8%, HP1b binding inh inconclusive and BAZ2B inh inconclusive.
Screening Cc1cccc(C(=O)n2cnnc2N)c1 returned JMJD2A Tudor -4%, G9a inh 22µM*, PI5P4Ka inh -4, PLK1 PBD block -25%, HP1b binding inh 33% and BAZ2B inh -27%.
CN(C)C(=O)c1ccc(-c2ccc3ncnc(NCc4ccccc4)c3c2)cc1 was read as G9a inh 9%[0.501 µM].
Cc1ccc(Cl)cc1-n1c(CCC(=O)O)ccc1-c1cccs1 was read as JMJD2A Tudor inconclusive, G9a inh 11µM*, HP1b binding inh 0% and BAZ2B inh inconclusive.
Cc1c(C(=O)N/N=C/c2cccnc2)sc(N)c1C#N was read as JMJD2A Tudor 4%, G9a inh 0%, PI5P4Ka inh -19, PLK1 PBD block -6%, HP1b binding inh 28% and BAZ2B inh -1%.
For COc1cc(NC(=O)CSC2=Nc3ccccc3N=C(c3ccc(F)cc3)C2)cc(OC)c1 the results were JMJD2A Tudor -12%, G9a inh -2%[59 µM], HP1b binding inh 11%[57 µM] and BAZ2B inh 1%.
`O=C(C[n+]1ccc2ccccc2c1)c1cccc2ccccc12` gave JMJD2A Tudor -29%, G9a inh 28µM*, PI5P4Ka inh -12, PLK1 PBD block 24µM*, HP1b binding inh 19% and BAZ2B inh -19%.
`COc1cc(C(=S)N2CCN(C(c3ccccc3)c3ccccc3)CC2)cc(OC)c1O` gave JMJD2A Tudor 56µM*, G9a inh 7.9µM*, PI5P4Ka inh -10, PLK1 PBD block 13µM*, HP1b binding inh inconclusive and BAZ2B inh 40µM*.
For C=CCN=c1scc(-c2ccc3c(c2)NC(=O)CO3)n1/N=C(\C)c1ccccn1 the results were JMJD2A Tudor -28%, G9a inh inconclusive, PI5P4Ka inh -6, PLK1 PBD block inconclusive, HP1b binding inh 6% and BAZ2B inh inconclusive.
Screening COc1ccc2nc(N(CCN(C)C)C(=O)c3ccc4c(c3)OCCO4)sc2c1 returned JMJD2A Tudor -32%, PI5P4Ka inh 8, PLK1 PBD block 3%, HP1b binding inh 8% and BAZ2B inh inconclusive.
`CNC(=S)N/N=C(\C)c1cccc([N+](=O)[O-])c1` gave JMJD2A Tudor -23%, G9a inh inconclusive, PI5P4Ka inh -5, PLK1 PBD block -16%, HP1b binding inh -8% and BAZ2B inh 50µM*.
`COc1ccc(C(=O)Nc2nc3n(n2)C(c2ccc(Cl)cc2)C=C(c2ccccc2)N3)cc1OC` (centres undefined) gave JMJD2A Tudor 56µM*, G9a inh inconclusive, HP1b binding inh 26% and BAZ2B inh 28µM*.
CCSc1oc(-c2cccs2)nc1S(=O)(=O)c1ccccc1 was read as JMJD2A Tudor 40µM*, G9a inh inconclusive, PI5P4Ka inh -22, PLK1 PBD block inconclusive, HP1b binding inh inconclusive and BAZ2B inh -3%.
For Cc1ccc(-c2csc3ncnc(Nc4ccc(N5CCOCC5)cc4)c23)cc1 the results were JMJD2A Tudor -35%[11.4 µM], G9a inh inconclusive, PI5P4Ka inh -8, PLK1 PBD block 27µM*, HP1b binding inh inconclusive and BAZ2B inh 45µM*.
For COc1ccc(C(=O)NCCn2cc(SCC(=O)Nc3nnc(C)s3)c3ccccc32)cc1 the results were JMJD2A Tudor -21%, PLK1 PBD block -7% and HP1b binding inh 16%.
Screening Cc1ccc(CCNS(=O)(=O)c2c(C)nc3sc(C)c(C)n3c2=O)cc1 returned JMJD2A Tudor 1%, G9a inh 1%[59 µM], HP1b binding inh 67% and BAZ2B inh -1%.
Screening C#CCOCCOCCOCCNc1nc(N2CCN(C(=O)[C@H](CCCCN)n3cc(CN)nn3)CC2)nc(N2CCN(C(=O)[C@H](CCCCN)n3cc([C@@H](N)CC(N)=O)nn3)CC2)n1 returned JMJD2A Tudor 35µM*, PI5P4Ka inh -11, PLK1 PBD block -2% and HP1b binding inh 13%.
`COc1ccccc1N1CCN(/N=C/C=C\c2ccco2)CC1` gave JMJD2A Tudor 56µM*, G9a inh 35µM*, PI5P4Ka inh -4, PLK1 PBD block -5%, HP1b binding inh -55% and BAZ2B inh 50µM*.
C[C@H]1c2cccc(O)c2C(O)=C2C(=O)C3(O)C(O)=C(C(N)=O)C(=O)[C@@H](N(C)C)[C@@H]3[C@@H](O)[C@@H]21 (some centres undefined) was read as JMJD2A Tudor 22µM*, G9a inh 5µM*, PI5P4Ka inh -2, PLK1 PBD block -1%, HP1b binding inh 30% and BAZ2B inh 8.9µM*.
O=C1C2C3C=CC(C3)C2C(=O)N1CCN1CCN(Cc2ccc([N+](=O)[O-])cc2)CC1 (centres undefined) was read as JMJD2A Tudor inconclusive, G9a inh -4%, PI5P4Ka inh -7, PLK1 PBD block 21µM*, HP1b binding inh 21% and BAZ2B inh -13%.
Screening Cc1ccc(C(=O)NNC(=S)NC(=O)c2ccccc2)cc1 returned JMJD2A Tudor -27%, PI5P4Ka inh 0, PLK1 PBD block inconclusive and HP1b binding inh 5%.
`CC(=O)NC(c1cccc([N+](=O)[O-])c1)c1ccc2cccnc2c1O` (centres undefined) gave JMJD2A Tudor 32µM*, PI5P4Ka inh -1, PLK1 PBD block -12%, HP1b binding inh 36% and BAZ2B inh 38%.
`CCCCn1cc2c(c1-c1ccccc1Br)c(=O)n(C)c(=O)n2C` gave JMJD2A Tudor inconclusive, G9a inh -26%[59 µM], HP1b binding inh 28% and BAZ2B inh inconclusive.
`Brc1c(OCCOCCn2cncn2)ccc2ccccc12` gave JMJD2A Tudor -17%[11.4 µM], G9a inh 7%[59 µM], PI5P4Ka inh -11, PLK1 PBD block 17µM*, HP1b binding inh -4% and BAZ2B inh -1%.
